Test results from PubChem BioAssay (NCATS).
Records with an inconclusive call do not appear. Calls of active or inactive are those of the source. Unless noted, calls come from the whole dose curve; as a rule, active = well fitted curve in the direction sought with a large enough effect; inconclusive = small, poorly fitted or top-dose-only effect, or another doubt; inactive = no such curve, though single readings can be large; an effect the other way counts as inactive or inconclusive.

Assays:
[1] = target: Cytochrome P450 1A2 (Homo sapiens) (UniProt P05177); test: p450-cyp1a2 (AID 410; calls by dose curve; note: potency is the fitted concentration of half-maximal effect;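 for activity change, negative = inhibition: -100% = full effect of reference inhibitor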)
Chain of Cytochrome P450 1A2 (Homo sapiens) (P05177 whole entry, looked up): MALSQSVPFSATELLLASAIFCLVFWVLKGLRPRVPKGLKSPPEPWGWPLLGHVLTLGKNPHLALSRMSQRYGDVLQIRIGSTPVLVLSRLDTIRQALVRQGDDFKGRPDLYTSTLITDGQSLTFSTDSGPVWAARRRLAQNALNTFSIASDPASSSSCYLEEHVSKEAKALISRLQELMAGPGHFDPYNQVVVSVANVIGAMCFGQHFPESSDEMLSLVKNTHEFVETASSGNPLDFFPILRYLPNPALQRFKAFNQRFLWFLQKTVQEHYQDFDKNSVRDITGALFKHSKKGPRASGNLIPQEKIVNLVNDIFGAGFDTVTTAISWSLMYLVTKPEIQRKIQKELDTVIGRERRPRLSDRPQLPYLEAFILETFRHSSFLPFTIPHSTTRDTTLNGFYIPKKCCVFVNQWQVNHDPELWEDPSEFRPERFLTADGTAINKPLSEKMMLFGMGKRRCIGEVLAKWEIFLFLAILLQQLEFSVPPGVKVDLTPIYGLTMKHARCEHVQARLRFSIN
Summary of the method: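 Human CYP1A2 (20nM) demethylated Luciferin-ME at its Km (100uM) in 100mM KPO4. After 10 min compound preincubation, NADPH regeneration ran the reaction 60 min at room temperature. Luciferin was read by luminescence, normalized to 57 uM furafylline.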

[2] = target: Glucocorticoid receptor (Homo sapiens) (UniProt P04150); test: GR-GFP Redistribution (AID 450;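 active = compounds whose dose series gives a full or clear partial fitted curve of increased nuclear translocation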; note: potency is the fitted concentration of half-maximal effect); details: U2OS GR-GFP nuclear translocation, laser cytometry, 2 h
Chain of Glucocorticoid receptor (Homo sapiens) (P04150 whole entry, looked up, the tested form may be a part): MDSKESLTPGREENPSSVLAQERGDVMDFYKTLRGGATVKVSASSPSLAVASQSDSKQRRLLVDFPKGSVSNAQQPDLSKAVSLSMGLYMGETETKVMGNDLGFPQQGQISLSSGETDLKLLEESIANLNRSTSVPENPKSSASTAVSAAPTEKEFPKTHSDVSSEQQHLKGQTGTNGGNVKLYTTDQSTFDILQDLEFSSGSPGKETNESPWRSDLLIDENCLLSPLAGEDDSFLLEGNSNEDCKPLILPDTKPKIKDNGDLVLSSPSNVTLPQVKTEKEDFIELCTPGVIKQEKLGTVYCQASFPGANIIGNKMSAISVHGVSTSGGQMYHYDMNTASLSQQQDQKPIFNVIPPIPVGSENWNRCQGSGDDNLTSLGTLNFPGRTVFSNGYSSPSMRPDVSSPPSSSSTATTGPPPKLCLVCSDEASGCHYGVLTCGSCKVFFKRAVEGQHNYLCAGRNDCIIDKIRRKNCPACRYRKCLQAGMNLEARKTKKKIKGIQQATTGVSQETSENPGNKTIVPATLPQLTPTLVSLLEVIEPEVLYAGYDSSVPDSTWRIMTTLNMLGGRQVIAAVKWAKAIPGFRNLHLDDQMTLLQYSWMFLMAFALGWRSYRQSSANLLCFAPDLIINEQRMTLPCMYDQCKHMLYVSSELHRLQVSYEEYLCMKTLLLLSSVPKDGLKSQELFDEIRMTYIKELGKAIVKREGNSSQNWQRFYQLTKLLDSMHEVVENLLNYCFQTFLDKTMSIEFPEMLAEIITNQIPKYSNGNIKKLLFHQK

[3] = target: Mitogen-activated protein kinase 10 (Mus musculus) (UniProt Q61831); test: JNK3 AlphaScreen Assay (AID 530; active = well fitted curve in either direction with a large enough effect, not every such curve was filed as active;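 note: kinase came from lysate of stimulated human HepG2 cells; signal reports phosphorylation of biotinylated GST-cJun 1-79 at Ser73 with 10 µM ATP; % is set by controls: 0 for no effect and ±100 for the full control effect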)
Summary of the method: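 JNK3 came from HepG2 lysates pre-activated with IL-1beta and TNF-alpha and phosphorylated biotinylated GST-cJun (1-79) at 10 uM ATP, pH 7.6, room temperature. Compounds were titrated. AlphaScreen signal used anti-phospho-cJun (Ser73) antibody.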

[4] = target: Cytochrome P450 2D6 (Homo sapiens) (UniProt P10635); test: qHTS Assay for Inhibitors and Substrates of Cytochrome P450 2D6 (AID 891); note: nearly all actives have a fitted effect of over 60% in size; note: potency is the fitted concentration of half-maximal effect
Chain of Cytochrome P450 2D6 (Homo sapiens) (P10635 whole entry, looked up): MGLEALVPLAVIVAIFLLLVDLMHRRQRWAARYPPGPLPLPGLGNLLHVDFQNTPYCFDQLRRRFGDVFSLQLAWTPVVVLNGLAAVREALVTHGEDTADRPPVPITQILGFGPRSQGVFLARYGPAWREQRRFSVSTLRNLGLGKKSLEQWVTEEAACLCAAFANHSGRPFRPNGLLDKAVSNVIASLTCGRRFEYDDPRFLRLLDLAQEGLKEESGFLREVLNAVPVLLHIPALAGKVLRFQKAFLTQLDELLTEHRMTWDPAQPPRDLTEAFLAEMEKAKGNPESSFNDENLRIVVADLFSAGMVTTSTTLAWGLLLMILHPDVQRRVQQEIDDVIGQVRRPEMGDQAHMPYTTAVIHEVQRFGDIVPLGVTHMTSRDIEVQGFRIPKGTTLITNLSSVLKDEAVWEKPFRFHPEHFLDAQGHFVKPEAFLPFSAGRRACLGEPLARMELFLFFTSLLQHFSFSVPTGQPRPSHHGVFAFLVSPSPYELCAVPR
Summary of the method: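 Human CYP2D6 (5 nM) with 30 uM Luciferin-ME EGE (at Km) in 100 mM KPO4, compound preincubated 10 min, then NADPH regeneration system for 60 min at room temperature. Luciferin read by luminescence; normalized to 1.43 uM quinidine.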

[5] = target: DNA dC->dU-editing enzyme APOBEC-3G (Homo sapiens) (UniProt Q9HC16); test: qHTS for inhibitors of Vif-A3G interactions: Validation (AID 588379); note: 0% is about no effect
Chain of DNA dC->dU-editing enzyme APOBEC-3G (Homo sapiens) (Q9HC16 whole entry, looked up): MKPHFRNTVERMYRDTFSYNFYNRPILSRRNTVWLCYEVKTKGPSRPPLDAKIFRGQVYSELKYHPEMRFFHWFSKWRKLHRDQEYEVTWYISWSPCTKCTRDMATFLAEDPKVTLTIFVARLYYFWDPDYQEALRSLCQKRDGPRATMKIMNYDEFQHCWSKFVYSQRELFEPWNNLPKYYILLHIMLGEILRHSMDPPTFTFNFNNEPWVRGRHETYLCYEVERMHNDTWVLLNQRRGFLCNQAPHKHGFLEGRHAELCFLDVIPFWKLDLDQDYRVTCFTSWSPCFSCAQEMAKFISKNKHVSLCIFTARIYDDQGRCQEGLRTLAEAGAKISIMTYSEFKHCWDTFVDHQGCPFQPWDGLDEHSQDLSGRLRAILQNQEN
Summary of the method: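 HeLa cells stably expressing Vif and A3G-eYFP, 700 cells/well, incubated overnight at 37 deg C, then exposed to compound overnight at 37 deg C. Inhibition of Vif-mediated degradation read as increased yellow fluorescence (Ex 488/Em 500-530) by laser-scanning cytometry.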

[6] = test system: Zika virus NS2B-NS3 protease; test: Primary screen GU AMC qHTS for Zika virus inhibitors (AID 1347154);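 note: 0% = no-inhibitor control and -100% = no-enzyme control; nearly all actives have a fitted effect of over 70% in size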
Summary of the method: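 Unlinked Zika NS2B hydrophilic domain/NS3 protease domain noncovalent complex (25 nM final) in 10 mM Tris-HCl pH 8.0, 0.01% Tween 20, with AMC peptide substrate. Fluorescence (ex 340, em 450 nm) change over 15 min, room temperature; percent inhibition fitted to 4-parameter Hill equation.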

[7] = Primary qHTS for small molecule stabilizers of the endoplasmic reticulum resident proteome: Secreted ER Calcium Modulated Protein (SERCaMP) assay (AID 1508630); note: % is set by controls: 0 for no effect and ±100 for the full control effect
Summary of the method: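 GLuc-SERCaMP-expressing SH-SY5Y cells, pretreated 16 h with compound, are challenged with thapsigargin to empty ER calcium stores; after 4 h, coelenterazine is added directly to the medium and luminescence is imaged.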

[8] = AP1 Signaling Pathway (AID 357; active = well fitted curve in either direction with a large enough effect, not every such curve was filed as active;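 note: ME-180 reporter cells stimulated with EGF at its EC50 level; % is set by controls: 0 for no effect and ±100 for the full control effect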)
Summary of the method: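 A ratiometric CCF4 readout (405 nm excitation; 460 and 530 nm emission) quantified AP-1-driven beta-lactamase in ME-180 cells after 5 h with compound and EC50 EGF; AC50 values were derived for activators and inhibitors.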

[9] = target: Cytochrome P450 2C19 (Homo sapiens) (UniProt P33261); test: qHTS Assay for Inhibitors and Substrates of Cytochrome P450 2C19 (AID 899); note: nearly all actives have a fitted effect of over 60% in size; note: potency is the fitted concentration of half-maximal effect
Chain of Cytochrome P450 2C19 (Homo sapiens) (P33261 whole entry, looked up): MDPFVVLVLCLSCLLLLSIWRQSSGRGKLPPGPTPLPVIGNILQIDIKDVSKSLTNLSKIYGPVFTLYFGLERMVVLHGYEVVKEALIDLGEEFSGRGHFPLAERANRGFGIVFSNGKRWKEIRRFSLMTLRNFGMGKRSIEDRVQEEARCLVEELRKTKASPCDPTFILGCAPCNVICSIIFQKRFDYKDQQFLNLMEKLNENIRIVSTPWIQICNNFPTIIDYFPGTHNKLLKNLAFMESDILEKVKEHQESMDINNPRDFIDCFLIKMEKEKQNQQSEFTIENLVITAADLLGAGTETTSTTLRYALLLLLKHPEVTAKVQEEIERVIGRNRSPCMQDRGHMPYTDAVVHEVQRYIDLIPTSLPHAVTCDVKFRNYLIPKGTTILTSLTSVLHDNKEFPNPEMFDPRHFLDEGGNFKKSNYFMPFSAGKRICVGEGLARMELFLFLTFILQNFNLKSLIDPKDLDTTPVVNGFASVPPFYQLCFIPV
Summary of the method: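 Human CYP2C19 (5nM) with Luciferin-H EGE at 10uM (its KM) in 50mM KPO4 was preincubated with compound for 10 min at 37C. NADPH regeneration started a 60 min 37C reaction. Luciferin was read by luminescence, normalized to 57uM ketoconazole.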

[10] = NFAT Signaling Pathway (AID 444; active = well fitted curve in either direction with a large enough effect, not every such curve was filed as active;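 note: carbachol stimulus at about its EC50 of 1 µM final; % is set by controls: 0 for no effect and ±100 for the full control effect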); details: Jurkat NFAT-bla M1, carbachol, beta-lactamase ratio, 5 h
Summary of the method: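 Jurkat cells carrying an NFAT-driven β-lactamase reporter and co-transfected muscarinic M1 receptor were treated with compound plus carbachol (1 uM final, an EC50 level) for 5 h at 37 °C. CCF4 loading followed for 1 h at RT; 460/530 nm ratio gave %activity.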

[11] = target: Glucocorticoid receptor (Homo sapiens) (UniProt P04150); test: GR-EFC Redistribution (AID 451; calls by dose curve; note: potency is the fitted concentration of half-maximal effect); details: CHO-K1 GR-EFC translocation, beta-gal luminescence, 2 h
Summary of the method: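 CHO-K1 cells stably expressing nuclear-localized β-gal enzyme acceptor and GR fused C-terminally to the enzyme donor fragment; ligand-driven nuclear translocation restores β-gal by complementation. Compounds titrated up to 46 uM final, 2 h at 37 °C; luminescence read.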

[12] = target: 3',5'-cyclic-AMP phosphodiesterase 4B (Homo sapiens) (UniProt Q07343); test: qHTS Assay for Inhibitors of PDE-IV (AID 607; active = well fitted activation curve with a large enough effect in the main read-out, with a control signal flat, not every such curve was filed as active; note: % of control where 0% means no effect)
Chain of 3',5'-cyclic-AMP phosphodiesterase 4B (Homo sapiens) (Q07343 whole entry, looked up): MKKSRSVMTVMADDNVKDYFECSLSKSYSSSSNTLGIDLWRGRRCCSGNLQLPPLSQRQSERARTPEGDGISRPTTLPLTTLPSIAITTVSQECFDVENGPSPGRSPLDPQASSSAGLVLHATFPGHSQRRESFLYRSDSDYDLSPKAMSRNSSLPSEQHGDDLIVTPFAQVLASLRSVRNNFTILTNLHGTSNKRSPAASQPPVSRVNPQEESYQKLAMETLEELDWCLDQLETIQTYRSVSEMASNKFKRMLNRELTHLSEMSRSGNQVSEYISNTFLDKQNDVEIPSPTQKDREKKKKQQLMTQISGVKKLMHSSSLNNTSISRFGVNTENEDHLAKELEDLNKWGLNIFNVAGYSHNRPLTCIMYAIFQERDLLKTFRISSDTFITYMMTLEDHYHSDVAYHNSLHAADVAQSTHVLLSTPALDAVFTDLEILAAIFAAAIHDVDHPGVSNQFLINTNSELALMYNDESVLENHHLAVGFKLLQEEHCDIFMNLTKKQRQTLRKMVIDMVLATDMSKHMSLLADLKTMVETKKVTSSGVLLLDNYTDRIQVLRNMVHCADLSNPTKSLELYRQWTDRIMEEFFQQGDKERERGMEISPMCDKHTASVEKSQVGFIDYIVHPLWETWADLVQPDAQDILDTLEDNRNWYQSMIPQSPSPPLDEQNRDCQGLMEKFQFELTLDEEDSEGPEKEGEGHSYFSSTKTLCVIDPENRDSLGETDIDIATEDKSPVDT
Summary of the method: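 Cell-based read-out of cAMP via a modified cyclic nucleotide-gated channel and membrane potential dye (535/590 nm) in HEK293 cells expressing PDE4 endogenously. Compounds tested up to 22.9 uM final; 100 uM RO 20-1724 reference.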

[13] = target: Pyruvate kinase (Leishmania mexicana) (UniProt Q27686); test: qHTS Validation Assay for Inhibitors of Leishmania Mexicana Pyruvate Kinase (AID 945);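 note: 0% = DMSO only neutral control wells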
Summary of the method: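 Purified LmPYK (E451W mutant, 0.2 nM) was incubated 1 h at room temperature with 0.5 mM PEP and 0.1 mM ADP in 50 mM imidazole pH 7.2, 50 mM KCl, 7 mM MgCl2; ATP formed was read by PKLight luminescence, normalized to DMSO wells.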

[14] = target: Pyruvate kinase PKM (Homo sapiens) (UniProt P14618); test: qHTS Assay for Activators of Human Muscle Pyruvate Kinase (AID 954; active = well fitted curve in the direction sought with a large enough effect, not every such curve was filed as active;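 note: 0% = uninhibited enzyme and -100% = no enzyme or full thiadiazolimine inhibition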)
Summary of the method: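 Human PKM2 activity is measured as ATP generation, detected by luciferase-coupled luminescence. The enzyme (0.1 nM) acts on 0.5 mM PEP and 0.1 mM ADP for 1 h at ambient temperature; data are normalized to uninhibited and full-inhibition wells.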

[15] = target: Alpha-galactosidase (Coffea arabica) (UniProt Q42656); test: Counterscreen for Glucocerebrosidase Inhibitors: qHTS Assay for Coffee Bean alpha-Galactosidase at pH 4.5 (AID 957);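 note: plate controls were enzyme alone for no effect and no enzyme for full effect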
Chain of Alpha-galactosidase (Coffea arabica) (Q42656 whole entry, looked up): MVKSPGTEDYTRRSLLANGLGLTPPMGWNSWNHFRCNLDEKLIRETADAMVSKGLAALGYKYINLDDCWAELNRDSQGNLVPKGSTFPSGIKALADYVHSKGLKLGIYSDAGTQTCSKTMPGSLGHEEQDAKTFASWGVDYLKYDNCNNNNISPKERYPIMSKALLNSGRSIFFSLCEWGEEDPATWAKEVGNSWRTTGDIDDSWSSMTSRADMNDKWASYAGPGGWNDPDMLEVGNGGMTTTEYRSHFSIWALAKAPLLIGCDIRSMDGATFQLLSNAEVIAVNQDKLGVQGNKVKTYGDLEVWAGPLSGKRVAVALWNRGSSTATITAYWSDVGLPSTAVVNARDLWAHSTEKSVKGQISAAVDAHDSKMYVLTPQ
Summary of the method: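 Green coffee bean enzyme (2 nM final) was incubated with compounds (0.7 nM to 77 uM) and 4-methylumbelliferyl alpha-D-galactopyranoside (80 uM final) in 50 mM citric acid, 0.005% Tween-20, pH 4.5, 20 min at room temperature; AC50 from Hill fits.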

[16] = target: Alpha-galactosidase A (Homo sapiens) (UniProt P06280); test: Counterscreen for Glucocerebrosidase Inhibitors: qHTS Assay for Human alpha-Galactosidase at pH 4.5 (AID 992); note: 0% is about no effect
Chain of Alpha-galactosidase A (Homo sapiens) (P06280 whole entry, looked up): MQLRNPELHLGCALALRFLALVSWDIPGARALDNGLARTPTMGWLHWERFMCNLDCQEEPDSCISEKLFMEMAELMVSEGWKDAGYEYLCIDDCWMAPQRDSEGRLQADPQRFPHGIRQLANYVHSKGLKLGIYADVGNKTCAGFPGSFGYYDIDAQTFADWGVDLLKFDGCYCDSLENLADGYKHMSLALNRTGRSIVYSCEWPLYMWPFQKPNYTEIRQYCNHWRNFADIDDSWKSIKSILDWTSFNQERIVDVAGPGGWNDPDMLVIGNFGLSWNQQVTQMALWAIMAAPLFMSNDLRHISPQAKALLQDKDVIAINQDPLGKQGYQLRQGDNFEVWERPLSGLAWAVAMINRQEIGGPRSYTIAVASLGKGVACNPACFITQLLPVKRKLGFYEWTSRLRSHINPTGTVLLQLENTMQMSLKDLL
Summary of the method: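 Quantitative HTS: compounds tested from 0.7 nM up to 77 uM against 2 nM enzyme with 80 uM 4-MU alpha-D-galactopyranoside. The 20 min room-temperature reaction is stopped with 1M NaOH/1M glycine, pH 10.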

[17] = target: alpha-glucosidase (Oryza sativa, rice) (UniProt Q653V4); test: Counterscreen for Glucocerebrosidase Inhibitors: qHTS Assay for Rice alpha-Glucosidase at pH 5.0 (AID 997);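 note: 0% = full activity with enzyme and -100% = basal without enzyme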
Summary of the method: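 Rice alpha-glucosidase (4 nM final) with 400 uM 4-methylumbelliferyl-alpha-D-glucopyranoside in citrate buffer pH 5.0, 20 min at room temperature, stopped at pH 10; fluorescence 365/440 nm, compounds 0.7 nM–77 uM, AC50 from Hill fits.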

[18] = target: Alpha-galactosidase (Coffea arabica) (UniProt Q42656); test: Counterscreen for Glucocerebrosidase Inhibitors: qHTS Assay for Coffee Bean alpha-Galactosidase at pH 5.9 (AID 998);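 note: plate controls were uninhibited enzyme for no effect and no-enzyme basal signal for full effect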
Summary of the method: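 Green coffee bean enzyme (2 nM final) was incubated with compounds (0.7 nM–77 uM) and 4-methylumbelliferyl alpha-D-galactopyranoside (80 uM) in citrate buffer pH 5.9, 20 min at room temperature. High-pH stop; fluorescence 365/440 nm; AC50 from Hill fits.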

[19] = qHTS Assay for Lipid Storage Modulators (AID 1519; calls by dose curve); details: Drosophila S3 cells, BODIPY lipid droplet/cell ratio, laser cytometry, cells loaded with oleic acid; for activity change, negative = inhibition: at 57.5 µM (top of the series)
Summary of the method: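 Cells seeded at 5,000 per well were treated with compounds over a concentration series and loaded with oleic acid (400 uM, as added). Lipid droplet fluorescence (488 nm excitation, 500-530 nm channel) was read by laser-scanning cytometry and normalized to 20 uM Triacsin C.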

[20] = target: Ubiquitin carboxyl-terminal hydrolase 1 (Homo sapiens) (UniProt O94782); test: Inhibitors of USP1/UAF1: Pilot qHTS (AID 504865);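 note: rhodamine fluorescence freed from ubiquitin-rhodamine substrate followed over time; top concentration of the series differs between compounds; % is set by controls: 0 for no effect and ±100 for the full control effect; nearly all actives have a fitted effect of over 35% in size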
Chain of Ubiquitin carboxyl-terminal hydrolase 1 (Homo sapiens) (O94782 whole entry, looked up): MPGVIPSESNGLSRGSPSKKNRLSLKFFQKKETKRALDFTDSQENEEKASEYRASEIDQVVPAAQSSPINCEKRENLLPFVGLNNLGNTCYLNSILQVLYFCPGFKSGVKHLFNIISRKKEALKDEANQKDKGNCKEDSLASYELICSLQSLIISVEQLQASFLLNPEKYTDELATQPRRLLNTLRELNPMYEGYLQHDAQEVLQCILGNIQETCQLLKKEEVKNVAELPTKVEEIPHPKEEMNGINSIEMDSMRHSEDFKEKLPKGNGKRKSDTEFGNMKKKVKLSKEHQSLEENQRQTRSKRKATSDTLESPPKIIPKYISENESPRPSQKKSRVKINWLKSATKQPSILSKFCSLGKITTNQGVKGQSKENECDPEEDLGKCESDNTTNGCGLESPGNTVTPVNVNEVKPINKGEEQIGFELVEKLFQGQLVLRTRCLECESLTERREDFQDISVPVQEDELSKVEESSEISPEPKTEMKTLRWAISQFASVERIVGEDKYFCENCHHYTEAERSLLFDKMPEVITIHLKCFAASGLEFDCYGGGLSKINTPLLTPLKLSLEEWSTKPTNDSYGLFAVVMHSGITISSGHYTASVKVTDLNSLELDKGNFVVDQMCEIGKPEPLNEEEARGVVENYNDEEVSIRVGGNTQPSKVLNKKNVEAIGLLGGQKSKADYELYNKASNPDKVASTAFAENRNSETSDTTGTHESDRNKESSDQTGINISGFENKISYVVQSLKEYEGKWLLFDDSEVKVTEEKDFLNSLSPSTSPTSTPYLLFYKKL
Summary of the method: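 Deubiquitinase activity followed as kinetic rhodamine fluorescence release from 150 nM Ub-Rho. 1 nM USP1/UAF1 with compound, after 15 min room-temperature preincubation, in HEPES pH 7.8 buffer containing TCEP, EDTA, BSA and Tween-20.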

[21] = measured here: cell count channel max response
[22] = measured here: lipid channel max response

c1ccc(CCCCN2CCC(c3ccccc3)CC2)cc1
active: Potency [1] 15.8 µM | Potency [4] 0.0398 µM
inactive: Potency [2] > 46 µM | outcome [3] | Potency [5] | Potency [6] | Potency [7]

S=C=Nc1cccc(C2(N3CCCCC3)CCCCC2)c1
inactive: outcome [8] | Potency [1] | Potency [2] > 46 µM | Potency [9] | Potency [5] | Potency [6] | Potency [7]

COC1=CC(=O)OC(/C=C/c2ccccc2)C1 (centres undefined)
inactive: outcome [8] | activity change, negative = inhibition ([10]; at 17.2 µM (top of the series)) -0.501% | Potency [2] > 20.6 µM | Potency [6] | Potency [7]

N[C@H](C(=O)O)c1cc(=O)[nH]o1
inactive: outcome [8] | Potency [1] | activity change, negative = inhibition ([10]; at 38 µM (top of the series)) 2.26% | Potency [2] > 46 µM | Potency [11] > 46 µM | outcome [3] | Potency [12] | Potency [4] | Potency [9] | outcome [13] | outcome [14] | outcome [15] | outcome [16] | outcome [17] | outcome [18] | activity change, negative = inhibition [19] 3.47% | Potency [5] | Potency [6]
-3.07%: max response [19, 21]
-3.59%: max response [19, 22]

CCCCC[C@H]1C(=O)O[C@H](C)[C@H](NC(=O)c2cccc(NC=O)c2O)C(=O)O[C@@H](C)[C@@H]1OC(=O)CC(C)C
inactive: Potency [6] | Potency [7]

N[C@H](Cc1o[nH]c(=O)c1Cl)C(=O)O
4.87%: max response [19, 22]
active: Potency [4] 0.158 µM | Potency [9] 1.26 µM
4.55%: max response [19, 21]
inactive: Potency [1] | Potency [2] > 46 µM | outcome [3] | activity change, negative = inhibition [19] -0.357% | Potency [20] | Potency [5] | Potency [6]

CNCCc1c[nH]c2ccccc12
inactive: outcome [8] | activity change, negative = inhibition ([10]; at 17.2 µM (top of the series)) -6.51% | Potency [2] > 20.6 µM

NC(=NCc1ccc(Cl)cc1)SCCCc1cnc[nH]1
inactive: Potency [2] > 46 µM | Potency [11] > 46 µM | outcome [3] | Potency [5] | Potency [6]

CC1(C)N(O)C(c2ccc(C(=O)O)cc2)=[N+]([O-])C1(C)C
active: Potency [1] 31.6 µM
inactive: Potency [2] > 46 µM | Potency [11] > 46 µM | outcome [3] | Potency [5] | Potency [6]

CC(C)[C@@]1(NC(=O)[C@H]2CC3c4cccc5[nH]cc(c45)C[C@H]3N(C)C2)O[C@@]2(O)C3CCCN3C(=O)[C@@H](Cc3ccccc3)N2C1=O (some centres undefined)
inactive: Potency [6]

CC(C)n1cnc2c(C(=O)N[C@H]3CN4CCC3CC4)cc(Cl)cc21
19.1%: max response [19, 22]
14.7%: max response [19, 21]
inactive: Potency [2] > 46 µM | activity change, negative = inhibition [19] 2.71% | Potency [20] | Potency [5] | Potency [6]
